Bioassay records from PubChem BioAssay.
SmPrx2 inh = Schistosoma Mansoni Peroxiredoxins (Prx2); hit rate 0.07% among 65,000; Schistosoma mansoni peroxiredoxin 2 (Prx2); S. mansoni Prx2 activity coupled to TGR/GSH (TGR is thioredoxin glutathione reductase), NADPH fluorescence loss, qHTS; Potency, µM; AID 448, 2006
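Purified S. mansoni TGR and Prx2 in pH 7.4 phosphate buffer with EDTA and Tween-20 were preincubated with compounds for 15 min. Further NADPH/GSH was added, then a 2.5 mM H2O2 aliquot initiated turnover, followed kinetically by NADPH fluorescence.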
Anthrax LT inh = qHTS Assay for Anthrax Lethal Toxin Internalization. Cells, anthrax lethal toxin internalization, FRET ratio (460/530). hit rate 0.67% among 70,000. Potency, µM (doses to about 40 µM), for the others: top-dose activity change, negative = inhibition, actives largely listed as inhibitors; further: on the % scale 0 is the no-effect control and ±100 the full control effect; nearly all actives have a fitted effect of over 50% in size
AmpC inh no det = Promiscuous and Specific Inhibitors of AmpC Beta-Lactamase (assay without detergent). hit rate 1.8% among 71,000. P00811. AmpC nitrocefin hydrolysis, absorbance 480 nm, no detergent. Potency, µM (highest dose often 28.7 µM), inactives show top-dose activity change, negative = inhibition; further: % of control where 0% means no effect
Target sequence (P00811 whole entry, looked up): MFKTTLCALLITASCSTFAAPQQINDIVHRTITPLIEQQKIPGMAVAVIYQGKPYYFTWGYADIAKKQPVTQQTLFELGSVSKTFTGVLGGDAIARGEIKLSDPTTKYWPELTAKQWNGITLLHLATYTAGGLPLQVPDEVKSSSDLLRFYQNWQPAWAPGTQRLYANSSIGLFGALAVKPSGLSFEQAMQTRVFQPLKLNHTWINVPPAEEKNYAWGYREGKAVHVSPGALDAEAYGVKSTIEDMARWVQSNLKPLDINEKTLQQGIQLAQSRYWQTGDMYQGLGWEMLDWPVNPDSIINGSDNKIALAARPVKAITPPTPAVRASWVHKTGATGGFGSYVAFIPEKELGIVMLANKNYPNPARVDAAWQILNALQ
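AmpC, 20 mM phosphate pH 7.0; 15 min cpd preinc, RT; start with nitrocefin (800 uM stock); A480 kinetic read, 20 s intervals, 4 min. No-enzyme wells = negative control.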
AmpC inh det = Promiscuous and Specific Inhibitors of AmpC Beta-Lactamase (assay with detergent). purified AmpC, nitrocefin hydrolysis with detergent. Potency, µM (titrated, usually from 28.7 µM), for inactives: at the highest dose activity change, negative = inhibition. hit rate 0.09% among 71,000; active means well fitted curve in the direction sought with a large enough effect; inconclusive means small, poorly fitted or top-dose-only effect; further: on the % scale 0 is the no-effect control and ±100 the full control effect
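E. coli AmpC (5.3 nM) in 20 mM phosphate pH 7.0 with 0.01% Triton X-100, preincubated 15 min RT with compound; nitrocefin (2 uL of 800 uM stock) hydrolysis followed by 480 nm absorbance every 20 s over 4 min.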
Numbers without * were called inactive; [ ] = dose if it differs, or a comment. A selection: hits, their analogues and other compounds. The true share with any hit is near 2.4%. Unless noted, the call rests on the fitted dose curve. Potency means the concentration at half of the fitted maximal effect.

For O=C1CCc2cc(S(=O)(=O)N3CCN(C(=O)c4ccco4)CC3)ccc2N1 the results were SmPrx2 inh >57, Anthrax LT inh 12.4%, AmpC inh no det -8.4% and AmpC inh det -0.2%.
Screening Cc1ccc2nc(NC(=O)CN(C)S(=O)(=O)c3ccc(Br)s3)sc2c1 returned SmPrx2 inh >57, Anthrax LT inh 5.01µM*, AmpC inh no det -21.5% and AmpC inh det 3.0%.
`Oc1ccc2cc(SSc3ccc4cc(O)ccc4c3)ccc2c1` gave Anthrax LT inh inconclusive, AmpC inh no det 15.8µM* and AmpC inh det 0.4%.
Screening Oc1ccccc1-c1cc(-c2ccc3c(c2)OCCO3)n[nH]1 returned SmPrx2 inh >57, Anthrax LT inh 20µM*, AmpC inh no det -5.6% and AmpC inh det 12.1%.
COc1ccc(CNC(=O)Cc2nn(C)c(=O)c3ccccc23)cc1 was read as SmPrx2 inh >57, Anthrax LT inh -8.6%, AmpC inh no det 3.4% and AmpC inh det -1.6%.
`COCCCNC(=O)CCCn1c(=O)[nH]c2ccccc2c1=O` gave SmPrx2 inh >57, Anthrax LT inh -9.5%, AmpC inh no det -8.9% and AmpC inh det -3.5%.
For O=C(Nc1ccc(O)cc1)C1CC=CCC1 (stereo not drawn) the results were SmPrx2 inh >57, Anthrax LT inh -1.4%, AmpC inh no det 12.6µM*[single pt active] and AmpC inh det 6.7%.
Nc1nc(SCc2ccccc2)ns1 was read as SmPrx2 inh >57, Anthrax LT inh inconclusive, AmpC inh no det -16.6% and AmpC inh det -3.7%.
Screening COc1cc(NC(=O)C2CCC(CNc3c(N4CCCCC4)c(=O)c3=O)CC2)cc(OC)c1 (stereo not drawn) returned SmPrx2 inh >57, Anthrax LT inh inconclusive, AmpC inh no det 3.98µM*[single pt active] and AmpC inh det 13.0%.
For O=C(CSc1nnc(-c2ccccc2)o1)N1CCN(c2ccccc2)CC1 the results were SmPrx2 inh >57, Anthrax LT inh inconclusive, AmpC inh no det 12.6µM*[single pt active] and AmpC inh det -4.0%.
CCCC[C@@H]1C[C@H]1C(NP(=O)(c1ccccc1)c1ccccc1)c1ccc(Cl)cc1 (stereo partly drawn) was read as SmPrx2 inh >57, Anthrax LT inh -21.7%, AmpC inh no det 21.2% and AmpC inh det -5.5%.
`COCCNC(=O)CN1C(=O)COc2ccc(Cl)cc21` gave SmPrx2 inh >57, Anthrax LT inh -0.5%, AmpC inh no det -14.5% and AmpC inh det 0.4%.
Cc1cc(CN2CCN(CCC#N)CC2)c(O)c(C2(C)CCCCC2)c1 was read as SmPrx2 inh >57, Anthrax LT inh 12.6µM*, AmpC inh no det 14.1% and AmpC inh det -8.2%.
For CSc1ccc2c(c1)N(CC[C@H]1CCCCN1C)c1ccccc1S2 the results were SmPrx2 inh >57, Anthrax LT inh 10µM*, AmpC inh no det 68.5%[12.8 µM] and AmpC inh det 0.8%[12.8 µM].
`Cc1cccc(NC(=O)CN2C(=O)COc3ccc(Cl)cc32)c1` gave SmPrx2 inh >57, Anthrax LT inh inconclusive, AmpC inh no det -20.5% and AmpC inh det 24.1%.
For C(=NC1CCCCC1)=NC1CCCCC1 the results were Anthrax LT inh 3.98µM*, AmpC inh no det -12.3% and AmpC inh det 12.5%.
For O=C1/C(=C/c2ccccc2)[C@@H](NC2CCCCC2)c2ccccc21 the results were Anthrax LT inh 3.98µM*, AmpC inh no det 9.0%[5.75 µM] and AmpC inh det -2.1%[5.75 µM].
For CCOc1ccc(Cn2nnc(C(=O)Nc3cc(OC)cc(OC)c3)c2N)cc1 the results were SmPrx2 inh >57, Anthrax LT inh 19.0%, AmpC inh no det 3.16µM* and AmpC inh det 11.1%.
Screening Cc1nc2ccc(S(=O)(=O)NC(C(=O)N3CCCC3)C(C)C)cc2s1 (stereo not drawn) returned SmPrx2 inh >57, Anthrax LT inh 0.1%, AmpC inh no det 3.98µM*[single pt active] and AmpC inh det 10.3%.
Screening Cc1cc(Cc2cc(C)c(N)cc2N)c(N)cc1N returned SmPrx2 inh >57, Anthrax LT inh 4.4%[8 µM], AmpC inh no det 3.0%[5.75 µM] and AmpC inh det -5.4%[5.75 µM].
For CC(C)C[C@@H](CC(=O)N[C@@H](CCCN)CC(=O)N[C@@H]1CCNC[C@H]1C(=O)N[C@H](CC(=O)N[C@@H](CCC(=O)O)CC(=O)O)Cc1c[nH]c2ccccc12)NC(=O)[C@@H]1CNCC[C@H]1N the results were SmPrx2 inh >57, Anthrax LT inh 1.9%, AmpC inh no det 37.8% and AmpC inh det -7.5%.
